In PubChem BioAssay (NCI):
About 79,000 compounds went through this panel and 15% of them were active in at least one assay; those are over-represented in the sample as a whole. Calls of active or inactive are those of the source. No stated cut-off is given here; in the data, active means growth inhibition above about 70%; inactive means the rest.

Columns and labels:
[1] = NCI Yeast Anticancer Drug Screen. Data for the rad50 strain (AID 155);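 further: 0% = growth of vehicle-only cultures of the same strain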; details: S. cerevisiae rad50 strain growth inhibition, stronger effect = higher value
Procedure, shortened: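 Yeast carrying a defined DNA repair defect were exposed to test compounds, and growth was compared with vehicle-treated controls to give percent inhibition.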

[2] = NCI Yeast Anticancer Drug Screen. Data for the mec2-1 strain (AID 157); details: S. cerevisiae mec2-1 strain, stronger effect = higher value
Procedure, shortened: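 Vehicle-treated cultures served as reference for growth inhibition of compound-exposed mec2-1 yeast.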

[3] = NCI Yeast Anticancer Drug Screen. Data for the sgs1 mgt1 strain (AID 161);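 further: 0% = growth of cultures given vehicle only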; details: S. cerevisiae sgs1 mgt1 strain, stronger effect = higher value
Procedure, shortened: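 Inhibition of yeast growth, normalised to vehicle-treated controls, is reported for a strain bearing genetic alterations in DNA damage repair.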

[4] = NCI Yeast Anticancer Drug Screen. Data for the cln2 rad14 strain (AID 165);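 further: 0% = growth equal to vehicle treated cultures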; details: S. cerevisiae cln2 rad14 strain, stronger effect = higher value
Procedure, shortened: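 Each compound was tested on cln2 rad14 yeast. Inhibition of growth was calculated against vehicle-exposed controls.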

[5] = NCI Yeast Anticancer Drug Screen. Data for the bub3 strain (AID 167); details: S. cerevisiae bub3 mutant strain, stronger effect = higher value
Procedure, shortened: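 Compounds were applied to a genetically altered yeast strain carrying a cell-cycle control defect. Growth inhibition was scored against vehicle-treated controls.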

[6] = NCI Yeast Anticancer Drug Screen. Data for the mlh1 rad18 strain (AID 175); details: S. cerevisiae mlh1 rad18 strain growth inhibition, stronger effect = higher value
Procedure, shortened: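 Vehicle-treated cultures served as the reference for growth inhibition in a yeast strain carrying DNA damage repair alterations exposed to each compound.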

[7] = at 5.0 µM (retest, dose inferred, filed as 0.5)
[8] = at 50.0 µM (retest, dose inferred, filed as 5.0)

Measured: growth inhibition

O=[N+]([O-])c1ccc(O)c(C=Nc2ccccc2)c1
inactive: [1]; [7] -114% | [1]; [8] 31% | [2]; [7] -50% | [2]; [8] -21% | [2]; at 50.0 µM 69.5% | [3]; [7] -51% | [3]; [8] 0% | [3]; at 50.0 µM 64% | [4]; [7] -57% | [4]; [8] -6% | [5]; [7] -71% | [5]; [8] -41% | [5]; at 50.0 µM 54.6% | [6]; [7] -96% | [6]; [8] -16%
active: [1]; at 50.0 µM 74.3% | [4]; at 50.0 µM 79.5% | [6]; at 50.0 µM 82.8%

Cc1nn(CCO)c(=O)c(C#N)c1C
active: [5]; [8] 77%
inactive: [1]; [7] 1% | [1]; [8] 17% | [1]; at 50.0 µM 66.2% | [2]; [7] 5% | [2]; [8] 16% | [2]; at 50.0 µM 49% | [3]; [7] 2% | [3]; [8] 14% | [3]; at 50.0 µM 61.7% | [4]; [7] -1% | [4]; [8] -5% | [4]; at 50.0 µM 11.7% | [5]; [7] 19% | [5]; at 50.0 µM 34.1% | [6]; [7] 5% | [6]; [8] 30% | [6]; at 50.0 µM 50.5%

COc1ccc(/C=N/Nc2cc(C)nc3cc4c(cc23)OCO4)c2ccccc12
active: [1]; [8] 88% | [1]; at 50.0 µM 82.6% | [2]; [8] 81% | [2]; at 50.0 µM 85.8% | [3]; [8] 91% | [3]; at 50.0 µM 86% | [5]; at 50.0 µM 97.9% | [6]; [8] 82% | [6]; at 50.0 µM 94.8%
inactive: [1]; [7] 20% | [2]; [7] 6% | [3]; [7] 22% | [4]; [7] 0% | [4]; [8] 24% | [4]; at 50.0 µM 57.6% | [5]; [7] 8% | [5]; [8] 37% | [6]; [7] 12%

Cc1ccc(-c2ccccc2)n1-c1cc(Cl)ccc1O
inactive: [1]; [7] 12% | [2]; [7] 4% | [3]; [7] -1% | [4]; [7] 8% | [5]; [7] 0% | [6]; [7] 10%
active: [1]; [8] 99% | [1]; at 50.0 µM 99% | [2]; [8] 99% | [2]; at 50.0 µM 99.2% | [3]; [8] 99% | [3]; at 50.0 µM 99.2% | [4]; [8] 99% | [4]; at 50.0 µM 97.9% | [5]; [8] 99% | [5]; at 50.0 µM 99% | [6]; [8] 99% | [6]; at 50.0 µM 99.1%

O=[N+]([O-])/C(=C\c1cccs1)c1ccccc1
active: [1]; [7] 90% | [1]; [8] 98% | [1]; at 50.0 µM 99.2% | [2]; [7] 92% | [2]; [8] 99% | [2]; at 50.0 µM 99.7% | [3]; [7] 83% | [3]; [8] 99% | [3]; at 50.0 µM 99.5% | [4]; [7] 75% | [4]; [8] 99% | [4]; at 50.0 µM 99.1% | [5]; [7] 90% | [5]; [8] 99% | [5]; at 50.0 µM 99.5% | [6]; [7] 96% | [6]; [8] 99% | [6]; at 50.0 µM 99.3%

OCCN(CCO)c1cc(/C=C/c2ccnc3ccccc23)nc2ccccc12
inactive: [1]; [7] 7% | [1]; [8] 32% | [1]; at 50.0 µM 60.5% | [2]; [7] 1% | [2]; [8] 23% | [2]; at 50.0 µM 28.6% | [3]; [7] 12% | [3]; [8] 47% | [3]; at 50.0 µM 28.6% | [4]; [7] -1% | [4]; [8] 43% | [4]; at 50.0 µM 61.5% | [5]; [7] 1% | [5]; [8] -13% | [5]; at 50.0 µM -12.6% | [6]; [7] 9% | [6]; [8] 35% | [6]; at 50.0 µM 53.4%

N#CC(=C1C=CC(=NOC(=O)Nc2ccccc2)C=C1)c1ccccc1
inactive: [1]; [7] 18% | [2]; [7] 4% | [3]; [7] 11% | [4]; [7] 1% | [5]; [7] -5% | [6]; [7] 5%
active: [1]; [8] 98% | [1]; at 50.0 µM 99% | [2]; [8] 99% | [2]; at 50.0 µM 99.4% | [3]; [8] 99% | [3]; at 50.0 µM 99.5% | [4]; [8] 99% | [4]; at 50.0 µM 88.3% | [5]; [8] 98% | [5]; at 50.0 µM 99.2% | [6]; [8] 98% | [6]; at 50.0 µM 99.2%

CC(C)(C)CCCC(C(=O)O)c1ccccc1 (configuration not stated)
active: [1]; at 50.0 µM 82.6% | [2]; at 50.0 µM 75.8% | [4]; at 50.0 µM 76.8% | [6]; at 50.0 µM 85.1%
inactive: [1]; [7] 0% | [1]; [8] 50% | [2]; [7] -10% | [2]; [8] 54% | [3]; [7] -2% | [3]; [8] 31% | [3]; at 50.0 µM 63% | [4]; [7] -10% | [4]; [8] 60% | [5]; [7] -7% | [5]; [8] 57% | [5]; at 50.0 µM 55.1% | [6]; [7] -7% | [6]; [8] 49%

O=c1onc(-c2ccc(Cl)cc2)c2ccccc12
active: [4]; at 50.0 µM 82.7%
inactive: [1]; [7] 8% | [1]; [8] 3% | [1]; at 50.0 µM 6.6% | [2]; [7] 4% | [2]; [8] 3% | [2]; at 50.0 µM 16.4% | [3]; [7] 7% | [3]; [8] 5% | [3]; at 50.0 µM -1.2% | [4]; [7] 5% | [4]; [8] 6% | [5]; [7] 2% | [5]; [8] 6% | [5]; at 50.0 µM 14.4% | [6]; [7] -1% | [6]; [8] 4% | [6]; at 50.0 µM 8.15%
